Test results as given in the supplement of paper PMC12636033.
± gives the standard deviation of the averaged measurements. In all, about 33,000 sequences were measured (“E-score (rank enrichment, -0.5 to 0.5)”: median about -0.0075, highest 2% from about 0.23 on). Shown is part of a subset that was picked to be rich in the highest values.

Test system: WT Max(13-93) synthetic (M65Nle)
Assay: PBM 8-mer E-score (E-score (rank enrichment, -0.5 to 0.5)); higher = stronger preferential binding
Description: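 Protein binding microarray (universal PBM chip covering all 10-mers in fixed probe flanks) with chemically synthesized human Max(13-93) bHLH-LZ analogs (not full-length Max) bearing noncanonical residues (hArg, Tha, Aib, Nle at 65) and aromatic Cys staples. Read-out per 8-mer (and its reverse complement): E-score (rank-based enrichment, -0.5 to 0.5) and Z-score of median probe intensity.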

Row | Sequence | PBM 8-mer E-score
1 | TGGAGGAA | -0.0087 ± 0.04
2 | CGTCGAAG | -0.152 ± 0.018
3 | GGTGTTTA | -0.0165 ± 0.02
4 | ATAAATAG | 0.18 ± 0.017
5 | AATTAATA | 0.243 ± 0.094
6 | ATGAATGA | 0.126 ± 0.034
7 | AACCTAGT | -0.18 ± 0.029
8 | TGCACACA | 0.0593 ± 0.099
9 | AGCCGCTA | -0.263 ± 0.022
10 | CGTTAACA | -0.00101 ± 0.057
11 | ACTTGGGG | 0.0672 ± 0.1
12 | AGACAACC | 0.0303 ± 0.033
13 | CCGGTCCA | -0.194 ± 0.12
14 | ATTATATC | 0.247 ± 0.059
15 | GCGTGGGA | 0.238 ± 0.035
16 | AAGATACT | 0.0763 ± 0.011
17 | AATACGGT | -0.059 ± 0.026
18 | GATAAAAA | 0.242 ± 0.021
19 | CCCCTAGA | 0.0696 ± 0.042
20 | AATGATAT | 0.257 ± 0.086
21 | TCCGGACA | -0.0731 ± 0.033
22 | CCTGATGA | -0.114 ± 0.085
23 | ATCATCAC | 0.0578 ± 0.072
24 | ATATTTAA | 0.302 ± 0.021
25 | ACAGTATG | 0.135 ± 0.041

Row | Sequence | PBM 8-mer E-score
26 | GTGAATCA | -0.115 ± 0.022
27 | AGACACAG | -0.0614 ± 0.0067
28 | GTATAATA | 0.194 ± 0.011
29 | CCGGCCAC | -0.164 ± 0.0042
30 | ATCAATTG | 0.239 ± 0.016
31 | CCGTGGCA | -0.0466 ± 0.052
32 | ATAATTAA | 0.22 ± 0.13
33 | AGTTTGTA | 0.074 ± 0.022
34 | AAAGGATC | -0.108 ± 0.042
35 | CGCATGCA | 0.175 ± 0.029
36 | ACGCACGA | 0.143 ± 0.032
37 | ATTAACAG | 0.0545 ± 0.024
38 | AAATATTA | 0.219 ± 0.04
39 | ATGTTTTA | 0.102 ± 0.043
40 | CACATAAC | 0.108 ± 0.067
41 | AAAACAAG | 0.122 ± 0.18
42 | AACCACAG | -0.196 ± 0.12
43 | CGTGTGCA | 0.3 ± 0.047
44 | AGATGGTG | 0.00749 ± 0.089
45 | GTGGCTCA | -0.0168 ± 0.037
46 | ACGCACAA | 0.0902 ± 0.052
47 | CCAGCAAC | -0.121 ± 0.011
48 | AACCATGA | 0.145 ± 0.028
49 | GCTCACTA | 0.105 ± 0.0026
50 | CTAAATAA | 0.119 ± 0.1

Row | Sequence | PBM 8-mer E-score
51 | ACCAATCG | 0.0164 ± 0.0081
52 | AAACAAAC | 0.0359 ± 0.011
53 | GGAATAAA | 0.0114 ± 0.13
54 | TCGGTTCA | -0.0182 ± 0.1
55 | CTCAACAC | 0.202 ± 0.084
56 | CGCCTCGA | -0.0745 ± 0.097
57 | CTTAAATA | 0.139 ± 0.023
58 | GCATTACA | 0.133 ± 0.049
59 | ATTGTGCC | 0.174 ± 0.071
60 | CCATCACC | 0.144 ± 0.01
61 | AAGGGCGT | -0.0104 ± 0.031
62 | ACGTGACG | 0.321 ± 0.039
63 | GTCTCACA | 0.0533 ± 0.04
64 | ATATATCA | 0.19 ± 0.073
65 | AAACCCTA | 0.253 ± 0.042
66 | AACGAAGA | 0.0931 ± 0.055
67 | ACAGCATA | 0.00665 ± 0.081
68 | TACGTATA | 0.094 ± 0.091
69 | CAATTATA | 0.137 ± 0.059
70 | AAGCACGA | 0.125 ± 0.0091
71 | ACATGGGG | 0.273 ± 0.033
72 | GCAGAAAC | 0.0456 ± 0.087
73 | ACTACAAC | 0.253 ± 0.024
74 | TGACAACA | 0.0331 ± 0.06
75 | GAACCAAC | 0.0313 ± 0.051

Row | Sequence | PBM 8-mer E-score
76 | ATCCACAG | 0.0193 ± 0.067
77 | AATGATAG | 0.166 ± 0.08
78 | CCCCTGGC | -0.127 ± 0.042
79 | GAATGGGA | 0.0933 ± 0.016
80 | AAAAGCAA | 0.066 ± 0.13
81 | GAAGGTAC | -0.096 ± 0.22
82 | CCTAGTCA | -0.0758 ± 0.01
83 | CACCTAAC | -0.189 ± 0.12
84 | CTGTGAAA | 0.00343 ± 0.13
85 | CCAATTCA | 0.237 ± 0.0091
86 | CCGATCCC | -0.173 ± 0.033
87 | AATGTGCG | 0.115 ± 0.0056
88 | CCGCGTGA | 0.172 ± 0.0086
89 | CGACCAGC | -0.0396 ± 0.11
90 | CCTCAAAA | 0.192 ± 0.0034
91 | ACATGAAG | 0.0102 ± 0.026
92 | GTTTGAAA | 0.277 ± 0.019
93 | ACCGGAGT | -0.185 ± 0.077
94 | CACACGCG | 0.302 ± 0.017
95 | GATGTTTA | 0.0913 ± 0.016
96 | GCGGCCGA | -0.21 ± 0.09
97 | ACCTCTAT | -0.0733 ± 0.13
98 | ACGCATTC | -0.0561 ± 0.13
99 | CAATCCAG | 0.0833 ± 0.0029
100 | ACATGTTA | 0.267 ± 0.008

Row | Sequence | PBM 8-mer E-score
101 | AGGGCACT | -0.053 ± 0.033
102 | ACGTGTCA | 0.3263 ± 0.0031
103 | AAAATGTG | 0.205 ± 0.015
104 | CGCGGCAA | -0.139 ± 0.079
105 | CAAAAAAC | 0.161 ± 0.012
106 | ACAATACA | 0.106 ± 0.079
107 | CGCTTCCG | -0.206 ± 0.041
108 | CGCTCGCC | -0.158 ± 0.02
109 | AACAAGTA | 0.0942 ± 0.0044
110 | CAATAATA | 0.275 ± 0.019
111 | CACCACCA | -0.0146 ± 0.046
112 | ATAACGTA | 0.203 ± 0.091
113 | ACATCATG | -0.0233 ± 0.006
114 | GCGTCGAA | 0.00213 ± 0.017
115 | CGTAAGCC | 0.0338 ± 0.0056
116 | AGTGTGTA | 0.101 ± 0.012
117 | AAATCACA | 0.163 ± 0.043
118 | GACATGTA | 0.273 ± 0.035
119 | CCCCGCCC | 0.369 ± 0.062
120 | CACATGGC | 0.343 ± 0.039
121 | CAATCTCA | 8e-05 ± 0.15
122 | AGCATGCG | 0.326 ± 0.055
123 | CTATGATA | -0.00697 ± 0.0076
124 | CGATATAG | -0.0681 ± 0.07
125 | AGTAGCGA | -0.0978 ± 0.08

Row | Sequence | PBM 8-mer E-score
126 | TGATATAA | 0.155 ± 0.021
127 | ACATGTTC | 0.246 ± 0.016
128 | GCCAATCA | 0.0501 ± 0.062
129 | ACATGGCC | 0.232 ± 0.14
130 | ACGTCCCC | 0.0319 ± 0.084
131 | TAAACATA | 0.299 ± 0.0097
132 | ACGAGTCG | -0.0792 ± 0.021
133 | AAATGTTG | -0.0126 ± 0.086
134 | ACATTGTA | 0.153 ± 0.06
135 | CAGGGTCA | -0.0768 ± 0.019
136 | CACCCTTA | 0.118 ± 0.056
137 | ATGCGCAT | 0.285 ± 0.06
138 | CCTAAACG | -0.145 ± 0.043
139 | ATATAATA | 0.256 ± 0.035
140 | CAATCACC | 0.0883 ± 0.0053
141 | AGGCTAGG | 0.0514 ± 0.046
142 | AAACTACT | 0.232 ± 0.034
143 | ATTTCCTA | 0.135 ± 0.027
144 | TGCCACAA | -0.0153 ± 0.13
145 | AATGTGGC | 0.0312 ± 0.0053
146 | ATATGTCA | 0.1 ± 0.073
147 | CCCTGAAG | -0.071 ± 0.03
148 | CTAGGTCC | -0.172 ± 0.12
149 | AATAATGT | 0.173 ± 0.097
150 | GAAGGAGC | -0.0442 ± 0.0094

Row | Sequence | PBM 8-mer E-score
151 | ATCTTAGG | -0.0691 ± 0.031
152 | ATAAATAT | 0.267 ± 0.0039
153 | ATTCTAAG | 0.0595 ± 0.006
154 | GCCAGATA | -0.00267 ± 0.056
155 | AACTACAG | -0.0267 ± 0.018
156 | TAGTAGGA | -0.0355 ± 0.069
157 | CCGCGTGC | 0.268 ± 0.051
158 | ATATTATA | 0.309 ± 0.018
159 | AGAAGAAA | -0.0012 ± 0.042
160 | ACTAATAA | 0.182 ± 0.058
161 | ATGTTAAC | 0.291 ± 0.035
162 | ACATGCAT | 0.302 ± 0.039
163 | ACCTGTCT | 0.0145 ± 0.064
164 | GCGCTAAC | -0.0628 ± 0.026
165 | GCATGTGA | 0.314 ± 0.013
166 | CATGTGCA | 0.321 ± 0.025
167 | GCGTGGCC | 0.0675 ± 0.016
168 | ACAATTGC | 0.129 ± 0.021
169 | CGTATACG | 0.241 ± 0.024
170 | AAAAATAA | 0.0936 ± 0.097
171 | CTCATAGC | -0.112 ± 0.12
172 | AACAAAAT | 0.301 ± 0.016
